# Measured values as given in PubChem BioAssay (NCATS).
# Inconclusive results are not listed. Calls of active or inactive are those of the source. Calls follow the shape of the dose curve; as a rule, active = well fitted inhibition curve with a large enough effect; inconclusive = small, poorly fitted or top-dose-only effect; inactive = no such curve, though single readings can be large or run the other way.
# Tested on: Zika virus NS2B-NS3 protease (unlinked complex)
# Assay: Primary screen GU Rhodamine qHTS for Zika virus inhibitors: Unlinked NS2B-NS3 protease assay (AID 1347159); also: nearly all actives have a fitted effect of over 60% in size
# Settings: Recombinant ZIKV NS2B-NS3 protease, Rhodamine110 substrate fluorescence; series mostly up to 107 µM; activity change, negative = inhibition: at the top concentration
# Method in brief: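 A qHTS format was used, with compound concentrations ranging up to 114 microM. Each compound was preincubated with 25 nM NS2B-NS3 protease, and the substrate was then added at 1.5 microM. Curves were fitted with a 4-parameter Hill model.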
# % is scaled to controls: 0 for no effect and ±100 for the full control effect; potency is read from the fitted curve at half-maximal effect.
Compound,"activity change, negative = inhibition",Potency
Cc1cc(C(=O)N2CCCCc3ccccc32)ccc1CNC(=O)N1CCC[C@H]1C(=O)N(C)C,10% (inactive),–
CC12CCC(OC3OC(CO)C(O)C(OC4OC(CO)C(O)C(O)C4O)C3O)CC1CCC1C2CCC2(C)/C(=C3/COC(=O)C3)CCC12O (stereo not drawn),10.3% [at 32.5 µM] (inactive),–
CO[C@H]1C[C@@H]2CC[C@@H](C)[C@@](O)(O2)C(=O)C(=O)N2CCCC[C@H]2C(=O)O[C@H]([C@H](C)C[C@@H]2CC[C@@H](OP(C)(C)=O)[C@H](OC)C2)CC(=O)[C@H](C)/C=C(\C)[C@@H](O)[C@@H](OC)C(=O)[C@H](C)C[C@H](C)/C=C/C=C/C=C/1C,0% [at 57.1 µM] (inactive),–
CC(C)c1cc2c(c(O)c1O)[C@@]13CCCC(C)(C)[C@@H]1[C@H](OC3=O)C2=O,–,8.91 µM (active)
CC(C)CCC(=O)CC1c2ccccc2C(=O)N1c1ccc2ccc(Cl)nc2n1 (stereo not drawn),-15% (inactive),–
C=CC(=O)N1CCN(C(=O)CNc2cc(I)c(Cl)cc2O)CC1,-11.2% (inactive),–
Cc1cc2c(F)c(Oc3ncnn4cc(OCC(C)O)c(C)c34)ccc2[nH]1 (stereo not drawn),3.13% (inactive),–
NC(=O)c1cccc(-c2cc(OC(=O)NC3CCCCC3)ccc2O)c1,0% (inactive),–
C=C[C@]1(C)C=C2CCC3C(C)(CCC[C@@]3(C)C(=O)O)C2CC1 (stereo partly drawn),–,12.6 µM (active)
Cc1cn(C2C=CC(CO)O2)c(=O)[nH]c1=O (stereo not drawn),-2.07% (inactive),–
C[C@H](Oc1ccc(S(C)(=O)=O)cc1C(=O)N1CCN(c2ncc(C(F)(F)F)cc2F)CC1)C(F)(F)F,24.3% (inactive),–
CC(C)[C@@H](CS(=O)(=O)C(C)C)N1C(=O)[C@@](C)(CC(=O)O)C[C@H](c2cccc(Cl)c2)[C@H]1c1ccc(Cl)cc1,–,28.2 µM (active)
Cc1ccc(C)c(OCCn2cc(C(=O)O)c3ccccc32)c1,–,39.8 µM (active)
CCCC1(c2ccccc2)NC(=O)N(CC(=O)N(C)Cc2c(F)cccc2Cl)C1=O (stereo not drawn),-20% (inactive),–
Cc1[nH]c2ccccc2c1C1=C(NCCc2ccc(F)cc2)C(=O)N(C)C1=O,-20.4% (inactive),–
Cc1noc(-c2ccc(-c3ccc(CC(=O)O)cc3)cc2)c1NC(=O)O[C@H](C)c1ccccc1,–,14.1 µM (active)
COc1cc2c3c(cc4ccccc4c3c1O)NC2=O,–,22.4 µM (active)

Compound,"activity change, negative = inhibition",Potency
COc1c2c(cc3c1-c1c(cc4c(c1OC)OCO4)CC(C)C(C)C3)OCO2 (stereo not drawn),-15.6% (inactive),–
C[C@@H]1C(=O)O[C@H](C)[C@H]1CC(=O)[C@](C)(O)[C@H]1CC[C@@]2(O)C3=CC(=O)[C@@H]4C[C@@H](O)[C@@H](O)C[C@]4(C)C3CC[C@]12C (stereo partly drawn),5.44% [at 57.1 µM] (inactive),–
O=C(/C=C/c1ccccc1)OC[C@]12O[C@H]1[C@@H](O)[C@@H]1C=CO[C@@H](O[C@@H]3O[C@H](CO)[C@@H](O)[C@H](O)[C@H]3O)[C@@H]12,17.2% [at 57.1 µM] (inactive),–
COc1ccc(-c2cnc3ccc(NCc4ccc(S(N)(=O)=O)cc4)nn23)cc1OC,9.63% (inactive),–
Nc1nccn2c(C3CCC(C(=O)O)CC3)nc(-c3cc4cccc(Cl)c4[nH]3)c12 (stereo not drawn),–,25.1 µM (active)
c1ccc(N2CCN(CCc3nn[nH]n3)CC2)cc1,61.4% (inactive),–
CCCCC1CCN(CCCC(=O)c2ccccc2C)CC1,18.6% (inactive),–
CC1(C)[C@@H](O)CC[C@]2(C)[C@H]3CC=C4[C@@H]5C[C@](C)(C(=O)O)CC[C@]5(C)CC[C@@]4(C)[C@]3(C)CC[C@@H]12,–,7.08 µM (active)
CCCC(=O)C1CCN(c2ncnc3c2CN(C(=O)c2ccc(-c4ccccc4)cc2)CC3)CC1,-9.76% (inactive),–
CC/C=C\CC1C(=O)C=CC1(CCCCCCCC(=O)O)OC(C)=O (stereo not drawn),–,7.08 µM (active)
CC1(C)CC[C@]2(C(=O)O[C@@H]3O[C@H](CO)[C@@H](O)[C@H](O)[C@H]3O)CC[C@]3(C)C(=CCC4[C@@]5(C)C[C@@H](O)[C@H](O)[C@@](C)(CO)C5CC[C@]43C)C2[C@@H]1O (stereo partly drawn),–,10 µM (active)
O=C(COc1cccc2c(=O)[nH]ccc12)c1ccccc1,0.638% (inactive),–
O=C(NCC(O)CO)c1ccncc1Nc1ccc(I)cc1F (stereo not drawn),18.9% (inactive),–
CC(=O)O[C@@H]1[C@@H](O)[C@H](O[C@H]2CC[C@]34C[C@]35CC[C@]3(C)[C@@H]([C@@]6(C)CC[C@@H](C(C)(C)O)O6)[C@@H](O)C[C@@]3(C)[C@@H]5C[C@H](O[C@@H]3O[C@H](CO)[C@@H](O)[C@H](O)[C@H]3O)[C@H]4C2(C)C)OC[C@H]1O,1.94% (inactive),–
C=C1C(=O)OC2CC(C)=C(C(C)CCCO)C(O)C12 (stereo not drawn),–,20 µM (active)
CCOc1cc(C(=O)N2CCC(N3CCN(C)CC3)CC2)ccc1Nc1ncc2c(n1)N(C1CCCC1)c1ccccc1C(=O)N2C,40.9% (inactive),–
